JMJD2A Tudor inh: inhibitors of human JMJD2A Tudor domain; AlphaScreen JMJD2A-Tudor / H3K4me3 peptide binding; Potency, µM (top dose mostly 114 µM), actives largely listed as inhibitors; 4.4% of 390,000 active; also: nearly all actives have a fitted effect of over 50% in size
L3MBTL1 inh: L3MBTL1 (human) inhibition; Q9Y468; AlphaScreen L3MBTL1–H3K9me1 peptide binding; Potency, µM (highest dose often 57.1 µM), actives largely listed as inhibitors; 0.66% of 230,000 active; also: nearly all actives have a fitted effect of over 60% in size
Target sequence (Q9Y468 whole entry, looked up): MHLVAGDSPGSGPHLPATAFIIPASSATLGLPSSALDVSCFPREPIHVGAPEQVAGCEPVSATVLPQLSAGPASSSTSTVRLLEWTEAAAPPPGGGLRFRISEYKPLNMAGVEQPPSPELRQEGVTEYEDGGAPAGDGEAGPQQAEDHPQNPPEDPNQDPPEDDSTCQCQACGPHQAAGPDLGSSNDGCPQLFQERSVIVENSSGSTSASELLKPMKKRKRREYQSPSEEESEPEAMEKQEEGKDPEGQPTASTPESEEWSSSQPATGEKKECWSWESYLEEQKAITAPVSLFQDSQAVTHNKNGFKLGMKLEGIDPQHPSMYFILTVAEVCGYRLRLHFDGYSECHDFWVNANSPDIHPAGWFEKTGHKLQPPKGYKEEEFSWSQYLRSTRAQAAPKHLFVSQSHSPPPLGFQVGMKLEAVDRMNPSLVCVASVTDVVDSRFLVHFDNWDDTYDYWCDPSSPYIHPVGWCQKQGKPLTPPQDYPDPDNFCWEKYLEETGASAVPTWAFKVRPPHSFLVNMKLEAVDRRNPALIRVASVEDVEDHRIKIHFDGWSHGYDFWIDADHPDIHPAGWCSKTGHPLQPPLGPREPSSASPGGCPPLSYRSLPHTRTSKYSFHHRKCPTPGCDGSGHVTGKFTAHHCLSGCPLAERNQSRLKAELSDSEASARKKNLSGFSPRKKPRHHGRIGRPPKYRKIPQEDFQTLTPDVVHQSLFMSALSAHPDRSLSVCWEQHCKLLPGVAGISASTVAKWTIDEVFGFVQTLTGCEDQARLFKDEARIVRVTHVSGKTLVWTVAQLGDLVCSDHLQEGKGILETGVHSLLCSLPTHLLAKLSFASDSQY
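AlphaScreen proximity signal between nickel-chelate acceptor and streptavidin donor beads (final 10 ug/mL) reports binding of 50 nM L3MBTL1 to 75 nM biotin-H3 K9me1 peptide; complex incubated with compounds 30 min at room temperature; cefsulodin titration as control.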
Sfp PPTase inh: Sfp phosphopantetheinyl transferase inhibition; Q9F4F7; Biochemical Sfp PPTase activity, qHTS; Potency, µM, usual class: inhibitors; 3.5% of 310,000 active;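 also: the enzyme is Sfp with the accession as filed and its product quenches rhodamine fluorescence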
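Compounds were incubated with enzyme (final 15 nM) for 15 min at room temperature before substrate addition started the reaction. Fluorescence at 525 nm excitation, 598 nm emission was recorded immediately and after 30 minutes.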
G9a block: blocks human histone lysine methyltransferase G9a; Q96KQ7; G9a H3K9 monomethylation, AlphaScreen, 2 h; Potency, µM (highest dose often 102 µM), most hits filed as inhibitors; 8.8% of 350,000 active; also: nearly all actives have a fitted effect of over 75% in size
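Using a bead-based AlphaScreen, monomethylated H3K9 product from 2 h room-temperature reactions (G9a 20 nM, peptide 500 nM, SAM 20 uM) was detected with 0.5 ug/mL rabbit anti-H3K9me1 antibody.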
HP1b binding inh: HP1-beta chromodomain-methylated histone interaction inhibition | Potency, µM (series often up to 114 µM), usual class: inhibitors | P83916 | 0.56% of 390,000 active | AlphaScreen HP1-beta / biotin-H3K9me3 peptide binding; also: nearly all actives have a fitted effect of over 70% in size
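HP1-beta protein (50 nM final) preincubated 30 min at room temperature with biotinylated H3(1-18)K9me3 peptide (50 nM) in PBS pH 7.4, 0.01% Tween-20, then compound added for 30 min. AlphaScreen streptavidin donor/nickel chelate acceptor beads (10 ug/mL final), 30 min dark, luminescence read.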
BAZ2B block: inhibitors of human BAZ2B bromodomain. AlphaScreen BAZ2B-H3K14Ac peptide displacement. 4.4% of 360,000 active. Potency, µM (doses to about 114 µM), actives largely listed as inhibitors; also: nearly all actives have a fitted effect of over 60% in size
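AlphaScreen displacement of biotin-H3(5-23)K14Ac peptide (50 nM final) from BAZ2B (50 nM final) in PBS pH 7.4, 0.01% Tween-20; complex preformed 30 min RT, then compounds (top 110 uM) 30 min RT, beads 20 min dark.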
Of the large screens only hits and unclear results are named; the others gave an inactive call; ! = a repeat was not active. Compounds with a hit are over-represented: about 12% of the library has one in this group of screens. Calls follow the shape of the dose curve; as a rule, active = well fitted curve in the direction sought with a large enough effect; inconclusive = small, poorly fitted or top-dose-only effect, or another doubt; inactive = no such curve, though single readings can be large; an effect the other way counts as inactive or inconclusive.

CC(C)C[C@@H](CN)NC(=O)c1nc[nH]c1C(=O)N[C@@H](C)C(=O)CNC[C@H](C)NC(=O)c1nc[nH]c1C(=O)N[C@@H](C)C(=O)O	JMJD2A Tudor inh 50µM (no result: L3MBTL1 inh, Sfp PPTase inh, G9a block, BAZ2B block)
C=CCNC(=O)/C(=C/c1ccco1)NC(=O)c1ccc(Br)o1	L3MBTL1 inh inconclusive, Sfp PPTase inh 10µM, G9a block inconclusive
COCCCN1C(=O)C(=O)/C(=C(/O)c2ccc(OC)cc2)C1c1cccc(OC)c1 (stereo unspecified)	G9a block inconclusive
CCCCNC1=CC(=O)C(NCCCC)=CC1=O	JMJD2A Tudor inh 40µM, HP1b binding inh 18µM (no result: L3MBTL1 inh, Sfp PPTase inh, G9a block, BAZ2B block)
Cc1cccc(NC(=O)CSCc2cc(=O)n3nc(C4CC4)sc3n2)c1	none (no result: L3MBTL1 inh)
CSCC[C@H](NC(=O)CNC(=O)CNC(=O)[C@H](CO)NC(=O)[C@H](CCCNC(=N)N)NC(=O)[C@H](CO)NC(=O)[C@H](CC(C)C)NC(=O)[C@H](CC(C)C)NC(=O)CNC(=O)[C@H](C)NC(=O)[C@H](CC(C)C)NC(=O)[C@H](CCCNC(=N)N)NC(=O)[C@H](Cc1cnc[nH]1)NC(=O)[C@@H](NC(=O)[C@@H](N)C(C)C)[C@@H](C)O)C(=O)N[C@H](C(=O)N[C@@H](CCCCN)C(=O)N[C@@H](CO)C(=O)N[C@@H](CC(N)=O)C(=O)N[C@@H](Cc1ccccc1)C(=O)N[C@H](C(=O)N1CCC[C@H]1C(=O)N[C@H](C(=O)N[C@@H](CC(N)=O)C(=O)N[C@H](C(=O)NCC(=O)N[C@@H](CO)C(=O)N[C@@H](CCCCN)C(=O)N[C@@H](C)C(=O)N[C@@H](Cc1ccccc1)C(N)=O)C(C)C)[C@@H](C)O)C(C)C)C(C)C	none (no result: JMJD2A Tudor inh, L3MBTL1 inh, G9a block, HP1b binding inh, BAZ2B block)
COc1cc(C(=O)N/C(=C\c2cn(C)c3ccccc23)C(=O)NCCN2CCOCC2)cc(OC)c1OC	none (no result: L3MBTL1 inh, G9a block)
O=C(O)C1CCCCC1C(=O)Nc1ccc2c(c1)OCO2 (stereo unspecified)	none (no result: L3MBTL1 inh)
Cc1nc(N2CCOCC2)c2c(C(=O)N3CCN(c4cc(Cl)ccc4C)CC3)c(C)oc2n1	none (no result: L3MBTL1 inh, Sfp PPTase inh)
O=C1c2ccccc2C(=O)N1c1cccc(Cl)c1	none (no result: L3MBTL1 inh, Sfp PPTase inh, G9a block, HP1b binding inh, BAZ2B block)
O=C(Cn1[nH]c(=O)c2ccccc2c1=O)OCC(=O)c1ccccc1	none (no result: Sfp PPTase inh)
COc1cc(CN2CCNC(=O)C2CC(=O)NCCC2=CCCCC2)cc(OC)c1 (stereo unspecified)	G9a block 50µM
CCCCNC(=O)C1=CC(c2ccc3c(c2)OCO3)=NS(=O)(=O)N1C	none (no result: L3MBTL1 inh, Sfp PPTase inh)
N#CCSc1ccccc1NC(=O)COC(=O)CCNC(=O)c1ccc([N+](=O)[O-])cc1	none (no result: Sfp PPTase inh)
Cc1cccc(N2C(=O)/C(=C\c3ccc(OC(F)F)cc3)c3ccccc3C2=O)c1	JMJD2A Tudor inh inconclusive, Sfp PPTase inh inconclusive, BAZ2B block inconclusive
COc1ccc([N+](=O)[O-])cc1N(CC(O)CN1CCCCC1)S(=O)(=O)c1ccccc1 (stereo unspecified)	none (no result: G9a block)
CN1CCN(S(=O)(=O)c2cccc(C(=O)Nc3cc(Cl)ccc3N3CCOCC3)c2)CC1	G9a block 16µM (no result: Sfp PPTase inh)
O=C(NCCCO)/C(=C\c1ccco1)NC(=O)c1ccc(Br)o1	G9a block 28µM
CCn1c(-c2ccccn2)nc2cc(S(=O)(=O)N(C)C)ccc21	G9a block 50µM (no result: L3MBTL1 inh)
CCCN(CCC)C(=O)c1cc([N+](=O)[O-])cc2c1-c1ccc([N+](=O)[O-])cc1C2=C(C#N)C#N	JMJD2A Tudor inh inconclusive, Sfp PPTase inh 50µM, G9a block 45µM, BAZ2B block inconclusive
O=C(CCc1ccccc1)Nc1ncnc2c1C(c1ccccc1)c1c(ccc3ccccc13)O2 (stereo unspecified)	none (no result: L3MBTL1 inh, Sfp PPTase inh, G9a block, HP1b binding inh, BAZ2B block)
COc1ccc(C(=O)CSc2nc(C)cc(=O)[nH]2)cc1	G9a block 25µM
CN(C)S(=O)(=O)c1ccc(Cl)c(NC(=O)COC(=O)CNS(=O)(=O)c2c(F)cccc2F)c1	none (no result: L3MBTL1 inh, Sfp PPTase inh, G9a block, BAZ2B block)
COc1cccc(N2CCN(C(=O)c3ccc(CS(=O)c4ccc(C)cc4)o3)CC2)c1 (stereo unspecified)	G9a block 50µM (no result: L3MBTL1 inh)
C/C(=N/NC(=O)CNC(=O)c1ccccn1)c1ccccc1	Sfp PPTase inh inconclusive, G9a block inconclusive
COc1ccc(N2CCN(Cc3cc(=O)c(OCC(=O)NC4CCCC4)co3)CC2)cc1	G9a block 56µM (no result: Sfp PPTase inh)
N#Cc1sc(=O)[nH]c1Cl	JMJD2A Tudor inh 89.1µM!, Sfp PPTase inh 50.1µM (no result: L3MBTL1 inh, G9a block, BAZ2B block)
O=C(NCc1ccc(Cl)cc1)c1ccc2c(c1)NC(=O)C(CS(=O)(=O)Cc1ccccc1Cl)N2 (stereo unspecified)	G9a block inconclusive (no result: L3MBTL1 inh, Sfp PPTase inh)
CCOC(=O)C1CCN(C(=O)c2ccc(S(=O)(=O)Nc3ccccc3Cl)cc2)CC1	none (no result: Sfp PPTase inh)
O=C(O)c1ccccc1NS(=O)(=O)c1ccc(NN=Cc2cccc(Cl)c2)c([N+](=O)[O-])c1	JMJD2A Tudor inh 18µM, HP1b binding inh 79µM (no result: Sfp PPTase inh, G9a block, BAZ2B block)
CCn1cc(C(=O)NCc2ccc(C)o2)c2cc(OC)c(OC)cc2c1=O	Sfp PPTase inh 35µM, G9a block inconclusive
COC(=O)/C=C/c1cnc2ccccc2c1	none
CCOc1ccc(/C=C/[N+](=O)[O-])c2ccccc12	JMJD2A Tudor inh inconclusive, Sfp PPTase inh 8.9µM, G9a block inconclusive
CC(=O)OCC1=C(C(=O)O)N2C(=O)[C@@H](NC(=O)Cc3ccccc3)[C@H]2SC1	JMJD2A Tudor inh inconclusive (no result: L3MBTL1 inh, Sfp PPTase inh, G9a block, BAZ2B block)
Cc1noc(C)c1C(=O)OCC(=O)NCc1ccc(Cl)cc1	none (no result: Sfp PPTase inh)
COC(=O)c1cccc(N2C(=O)c3cccnc3C2=O)c1	JMJD2A Tudor inh 44.7µM, L3MBTL1 inh inconclusive, G9a block inconclusive
CC1(C)c2ccccc2N2CCC(=O)NC21/C=C/c1ccco1 (stereo unspecified)	Sfp PPTase inh 40µM, G9a block 40µM, BAZ2B block inconclusive
COc1ccc(OC)c(NC(=O)c2ccc(CSc3nnc(C)s3)cc2)c1	BAZ2B block inconclusive
CN1C(=O)c2ccc(NC(=O)c3c(C(=O)O)cccc3[N+](=O)[O-])cc2C1=O	G9a block 40µM (no result: L3MBTL1 inh)
COc1ccc(C(=O)NCC(c2cccnc2)N2CCc3ccccc3C2)cc1OC (stereo unspecified)	JMJD2A Tudor inh 32µM, G9a block 4.5µM, BAZ2B block 5µM (no result: L3MBTL1 inh, Sfp PPTase inh)
CN1CCN(NC(=S)Nc2ccc(OC(F)F)cc2)CC1	JMJD2A Tudor inh inconclusive, Sfp PPTase inh 56µM (no result: BAZ2B block)
COC(=O)C1=C(C)N(Cc2ccccc2)C(=NCc2ccc3c(c2)OCO3)N[C@H]1c1ccccc1	none (no result: G9a block)
Cc1ccc(S(=O)(=O)NC(CC(=O)O)c2ccco2)cc1 (stereo unspecified)	G9a block inconclusive
CCOC(=O)c1ncccc1NC(=O)CC(=O)Nc1cccnc1C(=O)OCC	JMJD2A Tudor inh 13µM (no result: L3MBTL1 inh, Sfp PPTase inh, G9a block, BAZ2B block)
Cc1ccc(NC(=S)NCc2cccnc2)cc1	none
O=C(NC(=S)N1CCOCC1)c1ccc([N+](=O)[O-])cc1	G9a block 8.9µM, BAZ2B block inconclusive

Source: PubChem BioAssay (National Center for Advancing Translational Sciences (NCATS))
